The text below walks through data of PubChem BioAssay (NCI).

This is part of a sample that, as a whole, favours compounds with a hit. Of some 83,000 tested, about 20% had one in any assay.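 96-well plates, one dose, 48 hours. Percent growth reported; active if below 10.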 A number with no mark means an inactive call. Activity calls are given as the source filed them.

Some test systems named below: HCT-15 colon; HT29 colon; SNB-75 CNS; SNB-19 CNS; U251 CNS; PC-3 prostate; SK-MEL-5 melanoma; UACC-62 melanoma; LOX IMVI melanoma; SK-MEL-28 melanoma; SK-MEL-2 melanoma; EKVX NSCLC; SN12C renal; UO-31 renal; TK-10 renal; ACHN renal; CAKI-1 renal; A498 renal; CCRF-CEM leukemia; MOLT-4 leukemia.
What all share (assay): NCI-60 one-dose screen, 48 h (100 = growth as untreated, 0 = no growth, -100 = all killed)
Holding throughout (settings): 10 µM unless noted

On to `COc1ccc(/C=N/NC(=O)CCN2c3ccccc3Sc3ccccc32)cc1`, for which the growth with HCT-15 colon was 43.9%; in the experiment on HT29 colon, 57%; in the experiment with SNB-75 CNS, 80.1%; in the experiment on SNB-19 CNS it was 75.4%; in the experiment on U251 CNS, 91.5%; in the experiment on PC-3 prostate, 61.4%. For the same compound, the growth with SK-MEL-5 melanoma is 70.4%; in the experiment with UACC-62 melanoma, 63%; in the experiment on LOX IMVI melanoma, 60.9%; with SK-MEL-28 melanoma, 80.9%; with SK-MEL-2 melanoma it was 95.6%; in the experiment with EKVX NSCLC, 79.7%. Besides, the growth was 88.1% in the experiment with SN12C renal; 66.5% in the experiment with UO-31 renal; 111% in the experiment on TK-10 renal; 86.6% in the experiment with ACHN renal; 41.5% in the experiment with CAKI-1 renal; 55.7% in the experiment on A498 renal. Further, the growth with CCRF-CEM leukemia was 82.7%; in the experiment with MOLT-4 leukemia it was 97.8%.

Consider `C#CCOc1cccc(Nc2ncnc3ccc(NC(=O)CCl)cc23)c1`, for which the growth is -41.6% (active) in the experiment on HCT-15 colon; -78.6% (active) in the experiment on HT29 colon; 28% in the experiment with SNB-75 CNS; -23.7% (active) in the experiment on SNB-19 CNS; -60.7% (active) with U251 CNS; -59.3% (active) in the experiment with PC-3 prostate. Also, the growth was -92.8% (active) in the experiment on SK-MEL-5 melanoma; -67.5% (active) with UACC-62 melanoma; -75.4% (active) with LOX IMVI melanoma; -17.2% (active) in the experiment on SK-MEL-28 melanoma; -47.9% (active) in the experiment on SK-MEL-2 melanoma; -45.2% (active) in the experiment on EKVX NSCLC. The growth in the experiment with SN12C renal is -24.7% (active); in the experiment on UO-31 renal it was -87.8% (active); in the experiment with TK-10 renal it was -60.8% (active); with ACHN renal, -80.8% (active); with CAKI-1 renal, 1.72% (active); in the experiment with A498 renal it was -2.12% (active). Besides, the growth with CCRF-CEM leukemia was -56.9% (active); in the experiment with MOLT-4 leukemia it was -25.1% (active).

`Oc1ccc(CN2CCC(N3CCCCC3)CC2)c2cccnc12`: the growth in the experiment with HCT-15 colon is 18%; with HT29 colon, 105%; in the experiment with SNB-75 CNS, 25.4%; in the experiment with SNB-19 CNS, 23.7%; with U251 CNS it was 17.6%; in the experiment with PC-3 prostate, 17.9%. Further, the growth in the experiment on SK-MEL-5 melanoma is -29.4% (active); in the experiment with UACC-62 melanoma, 14.9%; in the experiment on LOX IMVI melanoma it was 17.8%; in the experiment with SK-MEL-28 melanoma, 33.4%; with SK-MEL-2 melanoma, 2.95% (active); in the experiment on EKVX NSCLC, 45.6%. The growth with SN12C renal was 22.2%; in the experiment on UO-31 renal it was 5.93% (active); with TK-10 renal it was -58.5% (active); in the experiment on ACHN renal, 8.86% (active); in the experiment with CAKI-1 renal it was 44%; in the experiment on A498 renal, 71.3%. Also, the values for the growth with CCRF-CEM leukemia and with MOLT-4 leukemia were 35.8% and 41.2%, respectively.

On to `O=C1Nc2ccccc2/C1=C\c1nc(-c2ccccc2)n2ccccc12`, for which the growth in the experiment with HCT-15 colon was 80.2%; with HT29 colon, 91.6%; with SNB-75 CNS, 79.6%; with SNB-19 CNS it was 103%; with U251 CNS, 89.6%; in the experiment with PC-3 prostate, 87.4%. Further, the growth with SK-MEL-5 melanoma was 89.7%; in the experiment on UACC-62 melanoma, 78.3%; in the experiment on LOX IMVI melanoma it was 84.6%; in the experiment with SK-MEL-28 melanoma, 113%; in the experiment on SK-MEL-2 melanoma, 94.2%; in the experiment with EKVX NSCLC, 74.1%. In addition, the growth was 96.2% in the experiment on SN12C renal; 79.8% in the experiment on UO-31 renal; 84.2% in the experiment on TK-10 renal; 71.1% with ACHN renal; 76.5% with CAKI-1 renal; 119% with A498 renal. Further, the growth in the experiment with CCRF-CEM leukemia is 84.1%; in the experiment on MOLT-4 leukemia it was 88.1%.

As to `CC(C)CCC[C@@H](C)[C@H]1CC[C@H]2[C@@H]3CC=C4C[C@@H](C(C(=O)O)C(=O)O)CC[C@]4(C)[C@H]3CC[C@]12C`, the growth is -6.36% (active) with HCT-15 colon; -35.1% (active) in the experiment on HT29 colon; -61.1% (active) in the experiment with SNB-75 CNS; 18.6% with SNB-19 CNS; -46.8% (active) in the experiment on U251 CNS; -5.95% (active) in the experiment on PC-3 prostate. Further, the growth with SK-MEL-5 melanoma is -96% (active); with UACC-62 melanoma, -53.4% (active); in the experiment on LOX IMVI melanoma, -29.3% (active); with SK-MEL-28 melanoma it was -49.6% (active); in the experiment with SK-MEL-2 melanoma, -58.5% (active); in the experiment with EKVX NSCLC, -32.4% (active). The growth was -12.2% (active) in the experiment on SN12C renal; -53.4% (active) with UO-31 renal; -52% (active) with TK-10 renal; -17.7% (active) with ACHN renal; -51% (active) with CAKI-1 renal; -84.4% (active) in the experiment on A498 renal. In addition, the growth with CCRF-CEM leukemia was -24.3% (active); in the experiment with MOLT-4 leukemia, -56.2% (active).

As to `CCCCNC(=O)Oc1ccc(/C(=C(/CC)Cc2ccccc2)c2ccc(OCCN3CCCCCC3)cc2)cc1`, the growth was -29.9% (active) in the experiment with HCT-15 colon; -21% (active) in the experiment on HT29 colon; 61.2% in the experiment with SNB-75 CNS; 45.2% in the experiment on SNB-19 CNS; 25.7% with U251 CNS; 39.8% with PC-3 prostate. Also, the growth in the experiment with SK-MEL-5 melanoma is 13.1%; with UACC-62 melanoma, 24%; in the experiment with LOX IMVI melanoma, -93.6% (active); in the experiment with SK-MEL-28 melanoma, -6.15% (active); in the experiment with SK-MEL-2 melanoma, 84.9%; in the experiment on EKVX NSCLC, 59.2%. Also, the growth is 25.8% in the experiment on SN12C renal; 35.2% in the experiment with UO-31 renal; 92.4% in the experiment on TK-10 renal; 66.4% with ACHN renal; 72.1% in the experiment on CAKI-1 renal; 72% with A498 renal. In addition, the growth was 5.36% (active) in the experiment on CCRF-CEM leukemia and 2.34% (active) with MOLT-4 leukemia.

Regarding `N#CC1CCc2c(c(-c3cn[nH]c3C(F)(F)F)nc3c(F)cc4[nH]ncc4c23)C1` (stereo not given), the growth was 86.1% in the experiment with HCT-15 colon; 42.1% in the experiment on HT29 colon; -4.91% (active) with SNB-75 CNS; 32.7% in the experiment with SNB-19 CNS; 28.9% in the experiment on U251 CNS; 43.6% in the experiment with PC-3 prostate. In addition, the growth in the experiment on SK-MEL-5 melanoma is 6.54% (active); with UACC-62 melanoma it was 8.91% (active); in the experiment on LOX IMVI melanoma it was 17.1%; in the experiment on SK-MEL-28 melanoma, 24.9%; with SK-MEL-2 melanoma, -34.6% (active); in the experiment on EKVX NSCLC, 57.4%. In addition, the growth in the experiment on SN12C renal was 25.7%; in the experiment with UO-31 renal, 56.8%; in the experiment with TK-10 renal, 19.4%; with ACHN renal, 62.9%; in the experiment on CAKI-1 renal it was 25.6%; in the experiment on A498 renal, -23.3% (active). Further, the growth in the experiment with CCRF-CEM leukemia was 29.2%; in the experiment with MOLT-4 leukemia, 19.8%.
